Rows were chosen to be rich in hits. Some 0.89% of all compounds tested hit in one or more screens of this group.
Six1-Eya2 inh: blocks human Six1 binding to Eya2; 360,000 tested, 0.56% active; AID 651725; AlphaScreen GST-Six1/His-Eya2 binding, biochemical; active compounds read low; activity change, % (test concentration not listed); in the data active means activity change below about -65%; inconclusive means mostly about -30% to -63%
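GST-Six1 + His-Eya2 (5X stock: 250/500 nM); Tris pH 8.0, 300 mM NaCl, 0.05% BSA, 0.02% Tween 20; GSH donor/Ni acceptor beads; 1 h 37 °C dark; AlphaScreen readout.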
CtBP-E1A inh: blocks the CtBP interaction with E1A. AlphaScreen GST-E1A/His-CtBP binding, 1536-well; active compounds read low. activity change, % (test concentration not listed). 340,000 tested, 0.49% active. AID 651724; in the data active means activity change below about -65%; inconclusive means mostly about -30% to -63%
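Protein mix (5X: 125 nM each GST-E1A, His-CtBP) was incubated with pinned compound 2 h at 37 deg C in dark, in 50 mM Tris pH 8.0 buffer with 300 mM NaCl. Glutathione donor and nickel acceptor beads followed; AlphaScreen signal read after 1 h.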
L3MBTL1 inh: inhibitors of human L3MBTL1. AlphaScreen L3MBTL1–H3K9me1 peptide binding. Potency, µM (top dose mostly 57.1 µM), most hits filed as inhibitors. 230,000 tested, 0.66% active; further: nearly all actives have a fitted effect of over 60% in size
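L3MBTL1 50 nM + b-AHA-H3(1-15)K9me1 75 nM, 30 min RT; compound added, 30 min RT; streptavidin donor/Ni-chelate acceptor beads 10 ug/mL each final, 30 min RT dark; AlphaScreen read.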
Eya2 phos inh: Eya2 (human) phosphatase inhibition; recombinant Eya2, OMFP fluorescence dephosphorylation (OMFP is methylfluorescein phosphate); Potency, µM (titrated, usually from 76.9 µM), usual class: inhibitors; 330,000 tested, 0.006% active
Target sequence (O00167 whole entry, looked up): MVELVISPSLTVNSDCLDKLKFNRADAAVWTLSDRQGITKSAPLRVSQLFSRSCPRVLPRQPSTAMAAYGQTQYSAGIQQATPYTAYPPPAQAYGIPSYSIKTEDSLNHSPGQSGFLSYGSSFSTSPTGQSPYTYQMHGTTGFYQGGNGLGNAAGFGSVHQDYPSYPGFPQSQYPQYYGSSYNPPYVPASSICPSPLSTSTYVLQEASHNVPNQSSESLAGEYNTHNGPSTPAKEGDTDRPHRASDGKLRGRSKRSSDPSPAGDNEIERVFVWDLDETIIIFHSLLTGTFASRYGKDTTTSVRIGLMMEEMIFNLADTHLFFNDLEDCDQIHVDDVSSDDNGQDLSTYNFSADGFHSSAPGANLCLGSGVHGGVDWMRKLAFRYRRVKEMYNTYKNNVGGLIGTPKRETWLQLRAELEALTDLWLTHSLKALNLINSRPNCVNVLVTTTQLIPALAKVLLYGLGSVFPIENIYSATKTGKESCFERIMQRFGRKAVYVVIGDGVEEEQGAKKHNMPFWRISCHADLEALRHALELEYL
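Eya2 protein (added as 0.2 uM solution) was preincubated with compound for 10 min at ambient temperature in 50 mM HEPES pH 7.5, 50 mM NaCl, 5 uM MgCl2, 0.05% BSA, 1 mM DTT. OMFP (added at 50 uM) then reacted 10 min; fluorescence read at 485/525 nm.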
MBNL1-CUG inh: inhibitors of human MBNL1 binding to CUG repeat RNA; 280,000 tested, 0.036% active; Potency, µM (highest dose often 57.5 µM), actives largely listed as inhibitors; Q9NR56; TR-FRET MBNL1-His/biotin-(CUG)12 binding, 665/545 ratio; active means well fitted inhibition curve with a large enough effect in the signal ratio, with a control signal flat, not every such curve was filed as active; inconclusive means small, poorly fitted or top-dose-only effect, or effect the other way, or a change in a side signal; inactive means no such curve, though single readings can be large or run the other way; the % refers to the signal ratio
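Inhibition of protein-RNA binding appears as loss of TR-FRET between terbium anti-His antibody on MBNL1-His and streptavidin-XL665 on biotin-(CUG)12. Activity is normalized to buffer-only and uninhibited-complex controls.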
CBFb RUNX1 block: inhibitors of human CBF-beta and RUNX1 interaction; Q01196+Q13951; AlphaScreen CBFb-His/RUNX1-biotin binding, biochemical; Potency, µM (highest dose often 59.8 µM), most hits filed as inhibitors; 230,000 tested, under 10 active; AID 1477
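Compounds were screened at multiple concentrations against a preformed CBF-beta(His)/RUNX1(biotin) complex (30 nM of each) for 15 min at room temperature, followed by 90 min with nickel and streptavidin beads and AlphaScreen reading.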
Hits are given with their value; – = inactive; ? = inconclusive; · = no result given; [ ] = remark or other dose. Unless noted, the call rests on the fitted dose curve; in most records, active means well fitted curve in the direction sought with a large enough effect; inconclusive means small, poorly fitted or top-dose-only effect, or another doubt; inactive means no such curve, though single readings can be large; an effect the other way counts as inactive or inconclusive.

SMILES	Six1-Eya2 inh	CtBP-E1A inh	L3MBTL1 inh	Eya2 phos inh	MBNL1-CUG inh	CBFb RUNX1 block
COc1ccc(CC(=O)NC2CC(C)(C)NC(C)(C)C2)cc1	–	–	–	–	–	–
Cc1ccc(/C=c2\sc3nc(-c4ccccc4Br)nn3c2=O)o1	–	–	·	–	–	?
O=C(NNC(=O)c1ccc(O)cc1O)c1ccc(-c2ccccc2)cc1	–	·	–	–	–	·
CN1CCN(C(=O)c2cccc(-c3cc(O)c4ncccc4c3)c2)CC1	·	·	32µM	–	·	·
COc1ccc(CN(C(=O)COc2ccccc2)c2ccccc2C(=O)O)cc1	–	·	–	–	–	–
Cc1ccc(Nc2nc(N)nc(COC(=O)C3=COCCO3)n2)cc1	–	–	–	–	·	·
COc1ccc(C(=O)C(C)OC(=O)CNC(=O)c2ccco2)cc1 (stereo not drawn)	–	·	–	–	·	·
Cc1ccnc2c1ccc1ccccc12	–	–	·	–	–	·
Cc1ccnc2c1ccc1c(C)ccnc12	-92	-92	–	?	·	·
Cc1ccc(S(=O)(=O)N[C@@H](C)CO)cc1	–	–	·	·	·	·
COc1ccc(CC(N)c2csc(Nc3cc(NCCCO)ncn3)n2)cc1 (stereo not drawn)	-90.6	-92.9	·	·	·	·
CN1CCN(C(c2ccccn2)c2cc(Cl)c3cccnc3c2O)CC1 (stereo not drawn)	-89.3	·	14.1µM	–	–	?
CCCCCOc1ccc(NC(=O)CSc2cccc3cccnc23)cc1	-92	-95	–	–	–	–
NC(=S)N/N=C/c1ccc(C23CC4CC(CC(C4)C2)C3)cc1	–	–	–	–	–	·
O=C(N/N=C/c1cc(Cl)ccc1O)c1ccccc1Br	-70.3	-90.0	·	–	–	?
OC[C@@H]1CN(Cc2ccc3c(c2)OCO3)C[C@H](n2cnc3c(NC4CC4)ncnc32)O1	–	–	·	·	·	·
CN(C)S(=O)(=O)c1cccc(NC(=S)N/N=C/c2ccc(O)c(O)c2O)c1	-93	-97	1.6µM	–	–	·
Cc1cccc(N2CCC(N3CCN(C4CCCCC4)C(CCO)C3)CC2)c1C (stereo not drawn)	–	–	15.8µM	–	?	·
COC(=O)c1ccc(=O)n(Cc2ccc3c(c2)OCO3)c1	–	–	–	–	–	–
Cc1ccc(SCC(=O)OCn2nnc3ccccc3c2=O)cc1C	–	–	–	–	–	–
CCOC(=O)[C@]12CCCC=C1N(Cc1cccc3ccccc13)C(=O)[C@H](CC(=O)N1CCC(c3ccccc3)CC1)C2	–	–	·	·	·	·
Oc1c(C(c2cccs2)N2CCN(c3ccccc3)CC2)ccc2cccnc12 (stereo not drawn)	·	·	·	·	–	–
CN(C)C(=O)NC1CCCCCCC1	·	·	·	·	·	–
CCn1nc(C)c(CNC(=O)CC2C(=O)NCCN2CC(C)(C)C)c1C (stereo not drawn)	–	–	–	–	–	–
Cc1cc(=O)[nH]c2c(N=Nc3ccc(O)cc3)c(N)nn12	-77	·	–	–	?	–
SMILES	Six1-Eya2 inh	CtBP-E1A inh	L3MBTL1 inh	Eya2 phos inh	MBNL1-CUG inh	CBFb RUNX1 block
COc1ccc(CC(=O)Nc2nc3ccccc3[nH]2)cc1	–	–	–	–	·	–
CCOC(=O)NC1(Nc2ccc(Cl)cn2)Oc2ccccc2O1	·	·	11.2µM	–	–	?
CN1CCN(C(c2ccc(C(F)(F)F)cc2)c2ccc3cccnc3c2O)CC1 (stereo not drawn)	?	-84.1	·	–	–	·
COC(=O)c1c(NC(=O)CN2C(=O)NC3(CCC(C)CC3)C2=O)sc2c1CCC2 (stereo not drawn)	–	–	–	–	·	·
NS(=O)(=O)c1ccc(N/N=C/c2ccc(O)cc2O)c([N+](=O)[O-])c1	–	?	–	–	?	–
O=C(CCC(=O)Nc1ccc(F)cc1)N/N=C/c1cc([N+](=O)[O-])ccc1O	?	-86	–	–	–	–
O=C(Nc1nc(-c2ccc(S(=O)(=O)N3CCCCCC3)cc2)cs1)c1cccs1	?	-70	–	–	–	–
O=S(=O)(/N=C(/c1ccc(F)cc1)N1CCCCC1)c1ccc(Cl)cc1	–	–	–	–	–	–
O=C(Nc1ccc2ccccc2c1)c1ccc2[nH]c(=O)c(=O)[nH]c2c1	?	-85	·	–	–	·
O=C(Nc1nc(-c2ccc(S(=O)(=O)N3CCCC3)cc2)cs1)c1cccs1	-73	-75	–[11.4 µM]	–	–	–
COc1cc(N/N=C/c2ccccc2O)ncn1	-88	-96	?	–	–	·
Cc1c(C)c2c(OCC(=O)N3CCC(O)CC3)cc3c(c2oc1=O)CCC(C)(C)O3	–	–	·	–	?	·
CCOC(=O)C1CCN(C2=C(NS(=O)(=O)c3ccc(Br)cc3)C(=O)c3ccccc3C2=O)CC1	-80	·	·	–	?	·
O=c1cc(-c2ccc(O)cc2)oc2c(-c3c(O)cc(O)c4c(=O)cc(-c5ccc(O)cc5)oc34)c(O)cc(O)c12	–	–	–	–	·	·
COc1cccc(/C=N/NC(=O)c2[nH]c(C)c(C(=O)N/N=C/c3cccc(OC)c3)c2C)c1	-68.4	?	–	–	–	–
O=C(COC(=O)c1c2c(nc3ccccc13)/C(=C\c1ccco1)CC2)NC1CCCC1	–	–	·	·	·	·
O=C1C=C(c2ccc3ccccc3c2)C[C@@H](c2ccc(F)cc2)C1	–	–	–	–	·	·
CC1Cc2ccccc2N1NC(=O)c1ccc(Cl)c(S(N)(=O)=O)c1 (stereo not drawn)	-85	–	–	–	–	–
COc1cc(CC(=O)OCC(=O)c2ccc[nH]2)cc(OC)c1OC	–	–	–	–	·	·
O=C(CCS(=O)(=O)c1ccccc1)Nc1ccccn1	–	–	·	–	–	·
CCCCCCCCCCCCC/C=C/C(O)C(COP(=O)(O)OCCN)NC(=O)CCCCCCCCCCCCCCCCC (stereo not drawn)	·	·	·	·	·	–
O=C(CNC(=O)c1ccccc1Br)N/N=C/c1ccccc1O	-65.2	?	–	–	–	–
Cc1csc(N=Nc2ccc(N(C)C)cc2)[n+]1[O-]	-77	?	·	·	·	·
CC(C)COc1cccc(C(=O)N(C)CC(=O)Nc2cccc3ccccc23)c1	–	–	–	–	·	·
Cc1cc(Br)cc(/C=N/NC(=O)c2ccc3c(c2)OCO3)c1O	–	·	–	–	–	·
O=C(CCS(=O)(=O)c1ccccc1)Nc1nc(-c2ccccn2)cs1	–	-80	·	·	·	·
CCCCc1ccc(-c2nn[nH]n2)nc1	-81	?	·	·	·	·
CC1NC(=O)NC1CCCCCC(=O)Nc1ccc(F)cc1 (stereo not drawn)	–	–	·	–	0.1µM	·
